Data as given in PubChem BioAssay (NCATS).
Records with an inconclusive call do not appear. A call without a number means that no potency is given here. The source made the active and inactive calls. Calls follow the shape of the dose curve; as a rule, active = well fitted inhibition curve with a large enough effect; inconclusive = small, poorly fitted or top-dose-only effect; inactive = no such curve, though single readings can be large or run the other way.

Target: Cytochrome P450 3A7 (Homo sapiens) (UniProt P24462)
Test: Cytochrome P450 family 3 subfamily A member 7 (CYP3A7) small molecule antagonists: luciferase biochemical qHTS assay (AID 1963596); also: nearly all actives have a fitted effect of over 40% in size
Conditions: P450-Glo CYP3A7 enzyme luminescence, 1 h; series mostly up to 57.4 µM
Procedure, shortened: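 Luminescence read-out (relative luminescence units) after 20 min with detection reagent, which stops the reaction. Enzyme, proluciferin substrate and compound preincubated 10 min, RT; NADPH regeneration system then started 1 h reaction. Ketoconazole as positive control.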

Sequence of Cytochrome P450 3A7 (Homo sapiens) (P24462 whole entry, looked up): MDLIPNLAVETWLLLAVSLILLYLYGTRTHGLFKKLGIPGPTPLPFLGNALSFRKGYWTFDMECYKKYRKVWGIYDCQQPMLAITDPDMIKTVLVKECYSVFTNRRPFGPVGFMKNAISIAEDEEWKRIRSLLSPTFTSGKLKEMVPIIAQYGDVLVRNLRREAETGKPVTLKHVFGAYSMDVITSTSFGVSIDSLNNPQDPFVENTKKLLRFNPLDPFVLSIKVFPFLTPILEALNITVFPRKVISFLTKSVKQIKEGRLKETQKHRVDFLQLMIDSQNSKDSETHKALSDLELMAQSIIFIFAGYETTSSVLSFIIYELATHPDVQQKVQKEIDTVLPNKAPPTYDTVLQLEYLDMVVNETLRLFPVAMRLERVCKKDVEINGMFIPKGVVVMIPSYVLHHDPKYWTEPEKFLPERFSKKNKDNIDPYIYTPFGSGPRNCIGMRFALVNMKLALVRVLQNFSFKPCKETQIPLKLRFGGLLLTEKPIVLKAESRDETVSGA

Row | SMILES | Potency
1 | CCCCCCCCCCCCCCCCNc1ccc(C(=O)O)cc1 | inactive
2 | C/C=C/C=C/C(=O)O | inactive
3 | O=C(O)C1CSC(C(=O)O)N1 (stereo unspecified) | inactive
4 | O=C1C(c2[nH]c3ccc(S(=O)(=O)O)cc3c2O)=Nc2ccc(S(=O)(=O)O)cc21 | inactive
5 | NC(=O)c1ncn(C2OC(CO)C(O)C2O)n1 (stereo unspecified) | inactive
6 | NC(=O)C[C@H](N)C(=O)O | inactive
